This is a sample that favours compounds with a hit; in the whole collection about 27% have one here.
CYP2C9 inhib: blockers of cytochrome P450 2C9 activity – biochemical, luminescence, ADME assay, primary screen | P11712 | CYP2C9 Supersomes, luciferin-H conversion | inhibition, % at 5 µM | 96,000 tested, 20% active | AID 777, 2007;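 active means blocking of liver enzyme CYP2C9 beyond about 50% at 5 µM, limit read from the data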
Target sequence (P11712 whole entry, looked up): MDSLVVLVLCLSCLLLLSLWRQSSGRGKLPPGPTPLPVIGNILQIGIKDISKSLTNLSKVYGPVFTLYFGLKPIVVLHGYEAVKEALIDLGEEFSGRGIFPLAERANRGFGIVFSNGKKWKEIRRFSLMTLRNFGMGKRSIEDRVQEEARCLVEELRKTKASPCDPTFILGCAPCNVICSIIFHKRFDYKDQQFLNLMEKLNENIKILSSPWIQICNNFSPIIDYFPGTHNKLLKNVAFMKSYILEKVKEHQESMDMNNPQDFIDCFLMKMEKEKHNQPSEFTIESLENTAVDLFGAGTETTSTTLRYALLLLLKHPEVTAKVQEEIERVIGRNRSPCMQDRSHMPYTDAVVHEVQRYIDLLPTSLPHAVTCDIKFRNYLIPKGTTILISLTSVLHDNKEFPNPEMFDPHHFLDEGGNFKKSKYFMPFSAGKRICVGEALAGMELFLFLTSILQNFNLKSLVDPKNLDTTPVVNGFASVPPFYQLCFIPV
CYP2C9 act: human CYP2C9 activators, primary screen, biochemical, luminescence; Cytochrome P450 2C9 (Homo sapiens), P11712; recombinant CYP2C9, luciferin-H conversion; active compounds read high; factor 1 = untreated enzyme, 0 = blocked; activation factor at 5 µM; 96,000 tested, 1.4% active; AID 1024, 2008;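 active means activation factor of 2 or more for CYP2C9 at a 5 µM dose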;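 further: 0 = sulfaphenazole-blocked wells and 1 = vehicle-only wells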
CYP2C19 act: human CYP2C19 activators, primary screen, biochemical, luminescence. AID 1025, 2008. Cytochrome P450 2C19 (Homo sapiens), P33261. recombinant CYP2C19, luciferin-H EGE luminescence; active compounds read high; 0 = fully inhibited enzyme, 1 = untreated enzyme. 96,000 tested, under 10 active. activation factor at 5 µM;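 active means activation factor of at least 2 at 5 µM in the primary screen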;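 further: 0 = wells with 2.5 mM tranylcypromine and 1 = vehicle-only wells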
Cav3 T inh: Cav3.2 calcium influx blockers – cell-based, Fluo-4 calcium fluorescence, FDSS, MLSMR library, primary screen; Voltage-dependent T-type calcium channel subunit alpha-1H (Homo sapiens), O95180; Cav3.2-expressing cells; active compounds read low; B-score at 10 µM; 100,000 tested, 4% active; AID 449739, 2010;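 active means single-dose well whose peak fluorescence ratio is a statistical outlier from its plate by either plate-standardised score or position-corrected B-score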
CYP2C19 inh: blockers of cytochrome P450 2C19 activity – biochemical, luminescence, ADME assay, primary screen; P33261; CYP2C19 Supersomes, luciferin-H EGE luminescence, 30 min; inhibition, % at 5 µM; 96,000 tested, 21% active; AID 778, 2007;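 active means CYP2C19 inhibition above a set limit at 5 µM in the primary screen, cut at about 50% in these data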;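 further: plate controls were negative control wells for no effect and 2.5 mM tranylcypromine positive control for full effect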
* = called active by the depositor; / = not tested or not shown.

SMILES | CYP2C9 inhib | CYP2C9 act | CYP2C19 act | Cav3 T inh | CYP2C19 inh
COC(=O)c1ccccc1NC(=O)CN1CCC(n2nnc3cc(C(F)(F)F)ccc32)CC1 | 82* | 0.2 | 0.3 | / | 70*
Cc1cc(C)n(-c2nnc(C)n2/N=C/c2ccco2)n1 | -13 | 1.1 | 1 | 0.16 | -2
CC1(C)C(CO)=CC(=O)C2=C1SCC(=O)N2 | / | / | / | 0.29 | /
COc1ccccc1-n1cnnc1SCC(=O)N1CCN(S(=O)(=O)c2ccccc2)CC1 | 3 | 1 | 0.4 | 0.3 | 60*
COc1cccc(Cn2nnc(C(=O)Nc3cc(Cl)ccc3OC)c2N)c1 | -106 | 2.1* | 1 | -0.034 | -4
COC(=O)C1=C(COc2ccccc2)NC(=O)NC1c1ccc(Cl)cc1 (stereo unspecified) | / | / | / | -0.55 | /
CC(C)c1cn(C2OC(COC(=O)c3ccccc3)C(OC(=O)c3ccccc3)C2OC(=O)c2ccccc2)c(=O)[nH]c1=O (stereo unspecified) | / | / | / | -1 | /
CCCCN1CNC(=S)N(c2cc(C)ccc2C)C1 | 9 | 0.9 | 0.3 | 0.34 | 72*
Nc1nc(-c2c[nH]c3ccccc23)cs1 | 31 | 0.7 | 0.6 | 0.67 | 42
CC1CN(C(=O)c2scc3c2OCCO3)CC(C)O1 (stereo unspecified) | 1 | 1 | 0.9 | 1 | 15
O=C(CN(Cc1ccco1)C(=O)CNS(=O)(=O)c1ccc(F)cc1)NCc1ccc(F)cc1 | -3 | 1 | 1 | -4.7 | -3
c1coc(-c2nc(-c3ccncc3)no2)c1 | 35 | 0.7 | 0.1 | 1.3 | 87*
Nc1cc(-c2ccc(Br)cc2)nn1S(=O)(=O)c1cccc2nsnc12 | 89* | 0.1 | 0 | / | 96*
C=CCNS(=O)(=O)c1ccc(OCC(=O)OC)cc1 | 71* | 0.3 | 0.3 | 0.28 | 70*
CCN(CC)S(=O)(=O)c1ccc(NC(=O)CSc2nnc(-c3cccc(OC)c3)n2C)cc1 | 52* | 0.5 | 0.8 | -1.3 | 23
Cn1ncc(Cl)c1C(=O)NC(=S)Nc1sc2c(c1C#N)CCCCC2 | 63* | 0.4 | 0.8 | -0.21 | 17
COc1ccc(NC(=O)c2ccc(-n3nc(C)c[n+]3[O-])cc2)cc1 | 29 | 0.7 | 0.9 | / | 7
Cc1ccc2cc(CN(CC3CCCO3)S(=O)(=O)c3c(C)ccc4nsnc34)c(=O)[nH]c2c1 (stereo unspecified) | 52* | 0.5 | 1.1 | 1 | -11
COc1ccc(COC(=O)C2=C(C)NC(=O)NC2c2ccc(O)c(OC)c2)cc1 (stereo unspecified) | 62* | 0.4 | 0.3 | -1 | 70*
O=C(O)c1cc(NCc2ccc3c(c2)OCO3)ccc1N1CCOCC1 | 27 | 0.7 | 0.8 | 0.51 | 15
Nc1cc(-c2ccc(Cl)cc2)nn1S(=O)(=O)c1cccc2nsnc12 | 86* | 0.1 | 0.1 | -6.4* | 94*
COc1ccc(-c2c(C(=O)O)nc3ccccc3c2C(=O)O)cc1 | 1 | 1 | 1 | 1.7 | 4
CN(Cc1cnn(C)c1)C(=O)C1CCCCC1C(=O)O (stereo unspecified) | / | / | / | 1.3 | /
Cc1nc(N2CCC(C(N)=O)CC2)c2nnn(Cc3ccccc3)c2n1 | -2 | 1 | 1.1 | 0.75 | -5
COc1cccc(OCCCCSc2ncccn2)c1 | 20 | 0.8 | 0.8 | -1.9 | 20
SMILES | CYP2C9 inhib | CYP2C9 act | CYP2C19 act | Cav3 T inh | CYP2C19 inh
CN(Cc1ccccc1)S(=O)(=O)c1cccs1 | 29 | 0.7 | 0 | -0.82 | 98*
CN(C)CCC(O)(c1ccccc1)c1ccccc1 | -1 | 1 | 1 | 0.53 | -2
CC(C)CCOC(=O)C1C(c2ccccc2)C(C(=O)O)C1c1ccccc1 (stereo unspecified) | 23 | 0.8 | 0.4 | -1.2 | 59*
CCC(NS(=O)(=O)c1ccc(OC)cc1)C(=O)NCCC1=CCCCC1 (stereo unspecified) | 34 | 0.7 | 0.7 | -1.1 | 31
CCN1CCN(S(=O)(=O)c2ccc(Br)s2)CC1 | -2 | 1 | 0.8 | -0.14 | 17
COc1ccc(N2CCN(c3nc(NCCO)nc(N4CCOCC4)n3)CC2)cc1 | 80* | 0.2 | 0.4 | 1.1 | 59*
Cc1cccc(NC(=S)NC2CC3CCCC(C2)N3Cc2cccs2)c1 (stereo unspecified) | -7 | 1.1 | 1.1 | -3 | -8
O=C(COC(=O)CCOc1ccccc1)NCc1ccco1 | 38 | 0.6 | 0.9 | / | 9
COc1ccc(OCC(=O)Nc2cccc(OC)c2)cc1 | -19 | 1.2 | 0.3 | 0.098 | 71*
CC(Sc1ccccn1)C(=O)Nc1ccc(S(N)(=O)=O)cc1 (stereo unspecified) | 17 | 0.8 | 0.8 | -0.11 | 18
Cc1ccc(CNC(=O)CS(=O)Cc2nc(-c3ccccc3C)oc2C)cc1 (stereo unspecified) | 24 | 0.8 | 0.6 | -4.5* | 40
N#CC1(c2nc3ccccc3[nH]2)CC1c1ccc2c(c1)OCO2 (stereo unspecified) | 64* | 0.4 | 0.1 | 0.013 | 92*
O=C(OCCN1CCN(c2ncc(C(F)(F)F)cc2Cl)CC1)c1ccc(F)cc1 | 69* | 0.3 | 0.7 | -0.068 | 27
Cc1cc(C)c(NC(=O)CS(=O)CC(=O)NC2CCCc3ccccc32)c(C)c1 (stereo unspecified) | -19 | 1.2 | 1 | -0.78 | -4
CN(C)c1ccc(C(=O)Nc2cc(C(F)(F)F)ccc2-n2cncn2)cc1 | -4 | 1 | 1.1 | -0.34 | -7
c1ccc(Nc2ncnc3c2oc2ccccc23)cc1 | -2 | 1 | 0.7 | -0.64 | 29
COC(=O)c1ccc(NC(=O)c2ccccc2NS(C)(=O)=O)cc1 | 66* | 0.3 | 0.8 | 0.23 | 23
CCCCCCCCN1[C@@H](CC(=O)OCC)c2cc(C(F)(F)F)ccc2S1(=O)=O | / | / | / | -4.2* | /
O=C(NC1CCS(=O)(=O)C1)Oc1ccc(Cl)cc1 (stereo unspecified) | -10 | 1.1 | 1.1 | -0.88 | -9
CCCCNC(=O)CCn1c(=O)c2ccccc2n(CC(=O)Nc2ccccc2OCC)c1=O | 75* | 0.2 | 0.6 | 0.14 | 40
COc1ccc2[nH]c(C)c(C(=O)CN3CCN(C(=O)c4ccco4)CC3)c2c1 | 15 | 0.8 | 0.8 | 1.1 | 20
S=C(c1ccc(-c2cc(Cl)ccc2Cl)o1)N1CCOCC1 | -82 | 1.8 | 0.7 | -2 | 32
CN1CCN(C(=O)CSc2nc(-c3cccs3)cc(-c3cccs3)c2C#N)CC1 | 78* | 0.2 | 0.1 | -0.47 | 86*
O=C(c1cc(-c2ccc(Cl)cc2)n(-c2ccc(Cl)cc2)n1)N1CCOCC1 | 24 | 0.8 | 0.8 | -2.4 | 15
Cc1nc(SCc2ccccc2)c(C(F)(F)F)c(=O)[nH]1 | 44 | 0.6 | 0.5 | -2.3 | 48
COc1ccc2oc(=O)c(C(=O)N3CCN(c4ccccc4C)CC3)cc2c1 | 0 | 1 | 1 | 0.47 | 1
CCCC(=O)n1nc(-c2ccc(OC)cc2)nc1N | -1 | 1 | 0.5 | 1.3 | 53*

Screens: PubChem, several laboratories
